Screening data (PubChem)
MITF TRPM1 inh: inhibitors of MITF-dependent TRPM1 promoter reporter, primary screen, cell-based, SK-MEL-5, single point, luciferase; 330,000 tested, 0.83% active; inhibition, % at 12.5 µM; AID 488899, 2010; SK-MEL-5 TRPM1 promoter luciferase, 24 h;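 active = mean inhibition across replicates of 60% or more, whatever share of single replicates reaches that level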
CF NFkB inh: inhibitors of PAF-induced NF-kB signaling, primary screen, cell-based, GFP fluorescence, uHTS | KKLEB NF-kB-GFP reporter, GFP fluorescence overnight | inhibition, % at 5 µM | 360,000 tested, 0.86% active | AID 588850, 2011;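 active = at least 50% inhibition at 5 µM, scaled per plate between neutral and stimulator controls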;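 also: PAF is a Pseudomonas aeruginosa culture filtrate used as stimulus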
Peg3 promoter: Peg3 promoter-driven luciferase inhibitors, primary screen, cell-based, HeLa, luciferase luminescence | HeLa PEG-Prom luciferase reporter, overnight | inhibition, % at 20 µM | AID 588405, 2011 | 360,000 tested, 1.7% active;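 active = inhibition of at least 50% at 20 µM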
HIF-2a block: HIF-2a reporter inhibitors, primary screen, luminescence, 786-0 RCC cells | 786-0 RCC cells HIF-2a reporter, luciferase luminescence, overnight | inhibition, % at 18.8 µM | 360,000 tested, 0.72% active;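 active = inhibition of the luminescence signal of 40% or more relative to plate controls, in a single-dose primary screen at 18.75 µM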
ABHD5-PLIN5 inh: ABHD5-PLIN5 interaction inhibitors, primary screen, cell lysate, split luciferase complementation, luminescence; Perilipin-5 (Homo sapiens) + 1-acylglycerol-3-phosphate O-acyltransferase ABHD5 (Homo …; Split G. princeps luciferase complementation, 4 h; inhibition, % at 4 µM; 360,000 tested, 0.78% active;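 active = inhibition above the mean inhibition across every tested compound plus 3 SD, cut at about 22% in these data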
Target sequence (Q00G26 whole entry, looked up): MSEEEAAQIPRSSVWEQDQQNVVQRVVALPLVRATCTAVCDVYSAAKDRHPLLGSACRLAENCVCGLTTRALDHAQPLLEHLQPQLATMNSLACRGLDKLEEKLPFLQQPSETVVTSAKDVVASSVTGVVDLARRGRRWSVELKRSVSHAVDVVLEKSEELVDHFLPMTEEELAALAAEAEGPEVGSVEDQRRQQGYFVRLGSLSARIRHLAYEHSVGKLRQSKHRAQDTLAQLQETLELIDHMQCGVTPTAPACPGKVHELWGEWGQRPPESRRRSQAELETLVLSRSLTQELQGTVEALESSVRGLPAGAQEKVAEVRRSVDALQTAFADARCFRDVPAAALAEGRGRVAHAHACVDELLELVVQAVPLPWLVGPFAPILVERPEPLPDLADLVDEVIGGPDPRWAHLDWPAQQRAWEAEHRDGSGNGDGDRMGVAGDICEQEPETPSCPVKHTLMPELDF
Target sequence (Q8WTS1 whole entry, looked up): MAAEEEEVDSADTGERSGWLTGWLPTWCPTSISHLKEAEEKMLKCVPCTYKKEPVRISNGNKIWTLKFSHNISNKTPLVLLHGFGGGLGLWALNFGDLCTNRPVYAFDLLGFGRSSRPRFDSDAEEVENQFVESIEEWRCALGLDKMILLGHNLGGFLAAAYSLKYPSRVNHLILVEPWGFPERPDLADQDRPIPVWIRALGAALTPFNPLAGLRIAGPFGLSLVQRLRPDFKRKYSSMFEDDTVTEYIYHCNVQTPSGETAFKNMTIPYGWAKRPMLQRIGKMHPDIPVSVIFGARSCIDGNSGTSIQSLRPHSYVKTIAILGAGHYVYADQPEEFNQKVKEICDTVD
KKLEB tox: cytotoxicity in KKLEB CF airway cells, primary screen, cytotoxicity control for CF NF-kB inhibitor project, cell-based, uHTS, fluorescence assay plates; KKLEB CF airway cells viability, ATPlite luminescence, overnight; active compounds read low; cells stimulated with P. aeruginosa culture filtrate; AID 602141, 2011; activity change (cytotoxicity), % at 5 µM; 360,000 tested, 0.36% active;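 active = corrected activity change at or below -50% at 5 µM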
Large screens that a line does not name were inactive. Only some compounds are listed: those with a hit (about 3% of all), similar ones and a draw of the others.

O=C(N/N=C/c1c(F)cccc1Cl)C(=O)N1CCCCCC1	none
CCCCN(CC)S(=O)(=O)c1ccc(C(=O)N(CCCN(C)C)c2nc3cc(C)cc(C)c3s2)cc1	MITF TRPM1 inh 79.3, Peg3 promoter 103.2
O=c1[nH]c(C2CCN(S(=O)(=O)c3cccc(C(F)(F)F)c3)CC2)nc2c1nnn2Cc1cccc(F)c1	Peg3 promoter 51.4
O=C1NC[C@H](c2ccccc2)OC(=O)[C@@H](Cc2ccc(F)cc2)C/C=C\C[C@H]1CC(=O)N(CCO)Cc1ccccc1	CF NFkB inh 84.4, Peg3 promoter 68.3, KKLEB tox -53.1
COc1cc(NC(=O)CSc2nc(C3CC3)nc3ccccc23)cc(OC)c1	Peg3 promoter 99
COC(=O)c1cc(=O)n(CCc2ccccc2F)c(=Nc2ccc(F)c(Cl)c2)s1	Peg3 promoter 91.0, HIF-2a block 91.2 (no result: MITF TRPM1 inh)
CN(C)CCCN(C(=O)c1ccc(S(=O)(=O)N2CCCCCC2)cc1)c1nc2c(F)cccc2s1	none
CCOC(=O)C1=CCN(S(=O)(=O)c2ccccc2[N+](=O)[O-])C1c1ccc(C)cc1 (stereo unspecified)	none (no result: MITF TRPM1 inh)
CSc1ccccc1NC(=O)CSc1nncs1	none
CCc1nc2ccc(C(=O)NCCc3c[nH]c4ccccc34)cn2c1N(C)CCCc1ccccc1	Peg3 promoter 61 (no result: MITF TRPM1 inh)
CC(Nc1nc(N2CCNCC2)nc2ccccc12)c1ccccc1 (stereo unspecified)	Peg3 promoter 102
CCc1ccc(S(=O)(=O)/N=C2\C=C(Nc3ccc(O)cc3)C(=O)c3ccccc32)cc1	MITF TRPM1 inh 99.9, CF NFkB inh 99.4, Peg3 promoter 103.6, HIF-2a block 68.6, KKLEB tox -88.2
N#Cc1ccc(C#Cc2ccc3oc4ccccc4c(=O)c3c2)cc1	none
COc1ccccc1N(Cc1ccccc1)S(=O)(=O)c1cccc(C(=O)NC2CC(C)(C)NC(C)(C)C2)c1	Peg3 promoter 87.4
COc1cccc2c(C)nc(Nc3nc(CSc4nnc(C)s4)cc(=O)[nH]3)nc12	Peg3 promoter 76
C#CCOCCOCCOCCNc1nc(N2CCOCC2)nc(N2CCN(C(=O)CCCCCCCCCCNC(=O)[C@H](CO)n3cc(CCCSC)nn3)CC2)n1	none
OCCNC(=S)Nc1cccc(Cl)c1Cl	none
Cc1ccsc1C(=O)N1CCN(C(=O)c2ccco2)CC1	none
Cc1[nH]nc2c1/C(=N\O)CCC2	none
COC(=O)c1ccc(/C=N\N2CCN(c3ccccc3)CC2)cc1	none
Cc1ccc(C(=O)Nc2cccc(C(F)(F)F)c2)cc1Nc1ncnc2nc[nH]c12	CF NFkB inh 69 (no result: MITF TRPM1 inh)
CCN1C(=O)/C(=C/c2cccs2)SC1=Nc1ccc(OC)cc1	none
COc1ccc(-c2c[n+]3c(n2-c2ccccc2)CCCCC3)cc1	none
Cc1cc(N2CCCC2)nc2ccc(NC(=S)NCCCN3CCC(C)CC3)cc12	Peg3 promoter 98
COC(=O)c1cccc(NC(=O)Nc2ccc(Cl)c(Cl)c2)c1	none
Fc1ccc2[nH]c3c(N4CCN(c5ccccc5)CC4)ncnc3c2c1	Peg3 promoter 104
Cc1ccc(-c2nc(=S)c3c(n2Cc2ccco2)CC(C)(C)OC3)cc1	ABHD5-PLIN5 inh 55
Cc1ccc(Sc2cnccc2C#N)cc1	none
N#CC(=C1C=C(Br)C(=NO)C=C1Cl)c1cccc2ccccc12	CF NFkB inh 51.2 (no result: MITF TRPM1 inh)
CCOc1cc(/C=N/Nc2nc(-c3cccs3)c(NC(C)=O)s2)ccc1O	none
O=C1NC(Cc2ccc(O)cc2)c2nc3cc(Cl)ccc3c(=O)n2-c2cc3ccccc3cc21 (stereo unspecified)	Peg3 promoter 57 (no result: MITF TRPM1 inh)
COc1cc2[nH]c3c(N4CCN(c5ccccn5)CC4)ncnc3c2cc1OC	Peg3 promoter 100
CCN(CC)c1ccc(/C=C(\C#N)c2ccccn2)cc1	KKLEB tox -50.3
COc1ccc2cc3cc(C(=O)NCCN4CCN(c5ccccc5F)CC4)oc3nc2c1	none
COc1cc(OC)cc(C(=O)N2CC(=O)Nc3ccccc32)c1	none
COc1cc2ncnc(NCc3ccccc3)c2cc1OC	none
O=C(O)CSc1nnc(NC(=O)c2ccc3c(c2)OCO3)s1	HIF-2a block 41
O=C1C=CC(c2ccccc2)(c2ccccc2)CC1	none
C=CCn1c(SC(F)F)nc2scc(-c3ccco3)c2c1=O	Peg3 promoter 74
O=C1NC[C@H](c2ccccc2)OC(=O)[C@H](Cc2ccc(F)cc2)C/C=C\C[C@H]1CC(=O)N(CCO)Cc1ccccc1	CF NFkB inh 102.5, Peg3 promoter 54.1, KKLEB tox -86.4
CC(CCc1ccccc1)NC(=O)c1ccccc1 (stereo unspecified)	none
Cc1cccc(NC(=O)c2nc[nH]c2C(=O)NCCN(CCNC(=O)c2[nH]cnc2C(=O)Nc2cccc(C)c2)CCNC(=O)c2[nH]cnc2C(=O)Nc2cccc(C)c2)c1	none
O=C(NOC(=O)c1ccccc1)c1ccccc1	none
CN(CCC#N)c1ccc(/C=C(\C#N)c2ccccn2)cc1	KKLEB tox -51.6
Cc1ccc(C2=NN(C(=O)CCCC(=O)O)C(c3ccc4c(c3)OCO4)C2)cc1 (stereo unspecified)	none
CC1(C)CC(=O)C=C(C(=O)N2CCCC(C(=O)c3cccc(Cl)c3)C2)O1 (stereo unspecified)	none
COc1ccc(/C=N/NC(=O)c2cc(Br)ccc2O)cc1Cn1cc(Cl)cn1	none
O=C(CCc1ccccc1)NC(NC(=S)Nc1cccc(Cl)c1)C(Cl)(Cl)Cl (stereo unspecified)	none
COc1cccc(Nc2nc(C(N)Cc3ccc(Cl)cc3)cs2)n1 (stereo unspecified)	Peg3 promoter 99 (no result: MITF TRPM1 inh)
COc1cc(-c2ccc3sc(-c4ccsc4)c(C#CCO)c3c2)cc(OC)c1OC	Peg3 promoter 56.2
CC12CCC(C/C1=N\N=C1\NC(=O)/C(=C\c3ccc(Cl)cc3)S1)C2(C)C (stereo unspecified)	CF NFkB inh 89, KKLEB tox -94
CC(=O)Nc1ccc(NC(=O)C(C)OC(=O)CNC(=O)c2ccc(-c3ccccc3)cc2)cc1 (stereo unspecified)	none
CCC(C)Sc1cccc(-c2nc3ccccn3c2NCc2ccccc2)c1 (stereo unspecified)	Peg3 promoter 73.3
Cc1ccc(S(=O)(=O)N2C[C@H]3[C@H]4C(=O)N(Cc5ccccc5)C(=O)[C@H]4CC(=O)[C@H]3[C@@H]2c2cccc3ccccc23)cc1	none (no result: MITF TRPM1 inh)
